Assay outcomes as filed in PubChem.
Shown are actives, neighbours in structure and some others; about 2.4% of the full set was active somewhere.
POLK inh: DNA polymerase kappa (human) inhibition. purified Pol kappa, fluorescent DNA synthesis assay, 10 min. Potency, µM (top dose mostly 107 µM), actives largely listed as inhibitors. 400,000 tested, 0.53% active
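10 nM Pol kappa preincubated 15 min at room temperature with compounds, then reaction started with substrate at 50 nM final. Fluorescence read kinetically at 0 and 10 min; buffer-only wells served as negative control.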
POLH inh: blocks human DNA polymerase eta activity | recombinant Pol eta, fluorescent DNA replication assay | AID 588591 | 390,000 tested, 1.2% active | Q9Y253 | Potency, µM (series often up to 114 µM), actives largely listed as inhibitors
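Pol eta at 10 nM preincubated with compounds 15 min at room temperature; reaction started with fluorescent substrate (50 nM final) and read kinetically at 0 and 10 min.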
POLI inh: inhibitors of human DNA polymerase iota. Q9UNA4. Pol iota fluorescent replication assay, 10 min. Potency, µM (doses to about 115 µM), most hits filed as inhibitors. 390,000 tested, 1% active
Target sequence (Q9UNA4 whole entry, looked up): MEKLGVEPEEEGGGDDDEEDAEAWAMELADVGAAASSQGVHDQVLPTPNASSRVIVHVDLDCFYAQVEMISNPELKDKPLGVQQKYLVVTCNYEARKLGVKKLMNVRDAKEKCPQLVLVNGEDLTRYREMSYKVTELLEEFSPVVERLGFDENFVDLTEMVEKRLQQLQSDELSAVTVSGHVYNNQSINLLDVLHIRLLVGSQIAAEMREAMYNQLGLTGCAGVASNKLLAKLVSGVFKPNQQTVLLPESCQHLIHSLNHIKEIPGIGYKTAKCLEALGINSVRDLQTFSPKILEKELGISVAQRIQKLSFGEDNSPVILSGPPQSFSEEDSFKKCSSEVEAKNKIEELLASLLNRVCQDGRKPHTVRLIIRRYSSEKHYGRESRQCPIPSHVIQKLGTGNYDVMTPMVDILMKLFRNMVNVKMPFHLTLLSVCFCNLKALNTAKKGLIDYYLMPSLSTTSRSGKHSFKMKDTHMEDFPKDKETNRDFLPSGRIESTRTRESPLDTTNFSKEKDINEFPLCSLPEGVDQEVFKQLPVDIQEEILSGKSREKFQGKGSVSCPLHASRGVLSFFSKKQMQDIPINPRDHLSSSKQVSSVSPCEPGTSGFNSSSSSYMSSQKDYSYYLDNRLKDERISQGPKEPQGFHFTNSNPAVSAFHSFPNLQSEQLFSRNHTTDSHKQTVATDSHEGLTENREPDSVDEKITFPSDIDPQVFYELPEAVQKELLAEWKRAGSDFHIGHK
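Pol iota at 10 nM preincubated 15 min with compounds at room temperature; reaction started with fluorescent substrate, 50 nM final. Fluorescence read kinetically at 0 and 10 min; buffer-only wells as negative control.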
Pol beta inh: inhibitors of human DNA polymerase beta. P06746. Pol beta primer extension/strand displacement, fluorescence kinetic. Potency, µM (titrated, usually from 114 µM), most hits filed as inhibitors. 340,000 tested, 1.3% active
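Pol beta (10 nM) and compounds were preincubated 15 min at room temperature, then 50 nM substrate (final) started primer extension/strand displacement. Reads were taken at 0 and 10 min; concentration-response data were fitted to a four-parameter Hill equation.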
FEN1 inh-1: inhibitors of human flap endonuclease 1. P39748. Recombinant FEN1 flap cleavage, fluorescence, 15 min. Potency, µM (top dose mostly 114 µM), hits mostly inhibitors. 390,000 tested, 0.35% active; note: nearly all actives have a fitted effect of over 65% in size
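FEN1 at 10 nM preincubated with compounds 15 min at room temperature, then flap DNA substrate added at 50 nM final. Signal read at 0 and 15 min; concentration-response fitted with four-parameter Hill equation.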
WRN helicase inh: WRN helicase (human) inhibition; Q14191; WRN helicase unwinding, fluorescent forked duplex, kinetic; 360,000 tested, 0.46% active; Potency, µM (series often up to 114 µM), actives largely listed as inhibitors; note: nearly all actives have a fitted effect of over 55% in size
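Primary qHTS, 1536-well format. 20 nM WRN + compound, 15 min RT; start with 100 nM forked fluorophore/quencher duplex, 2 mM ATP (final); kinetic read ex 525/em 598 nm.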
FEN1 inh-2: confirmation of human FEN1 inhibitors | FEN1 flap cleavage, TAMRA/BHQ2 fluorogenic DNA substrate | shares compounds with FEN1 inh-1 | AID 720498 | Potency, µM, usual class: inhibitors | 880 tested, 79% active; note: nearly all actives have a fitted effect of over 60% in size
Hits are given with their value; . = inactive; ? = inconclusive; / = no result given; ! = a repeat was not active; [ ] = another dose, or the depositor's remark. Calls come from the whole dose curve; as a rule, active = well fitted curve in the direction sought with a large enough effect; inconclusive = small, poorly fitted or top-dose-only effect, or another doubt; inactive = no such curve, though single readings can be large; an effect the other way counts as inactive or inconclusive.

SMILES | POLK inh | POLH inh | POLI inh | Pol beta inh | FEN1 inh-1 | WRN helicase inh | FEN1 inh-2
Cc1ccccc1Nc1nc(N)nc(COC(=O)c2ccc([N+](=O)[O-])o2)n1 | . | 89µM | ? | / | ? | .[11.6 µM] | 21
O=[N+]([O-])c1cccnc1Oc1ccccc1F | . | . | . | . | . | . | /
CC(=O)c1cccc(N(CC(=O)N2CCCC2)S(C)(=O)=O)c1 | . | . | ? | . | . | . | /
CCN(CC)C(=O)CC(c1ccc(N(C)C)cc1)c1c(OC)cc(OC)c2ccc(=O)oc12 (centres undefined) | . | . | ? | . | . | . | /
CCN(CC)c1ccc(C=C2SC(=S)NC2=O)cc1 | ? | ? | ? | / | . | 50µM | ?
O=C1c2cccc3cccc(c23)C(=O)N1/N=C/c1ccc(O)cc1O | . | ? | . | ? | . | . | /
CCCCn1c(SC(C)C(=O)c2ccc(OC)cc2)nc2cc(S(N)(=O)=O)ccc21 (centres undefined) | . | . | . | . | ? | . | /
CC(/C=N/NC(=O)c1cc(C(C)(C)C)[nH]n1)=C\c1ccccc1 | . | . | . | . | . | . | /
COc1ccc(C2CC(=O)c3cnc(NC(=O)c4ccccc4)nc3C2)c(OC)c1 (centres undefined) | . | . | . | . | . | . | /
COc1ccc(-c2coc3cc(O)ccc3c2=O)c(OC)c1O | . | / | / | / | / | / | /
Cc1c2cnccc2c(C)c2c1oc1ccccc12 | . | ? | . | / | 35µM | .[11.6 µM] | 38
CCOC(=O)C1CCN(C(=O)C2CCN(S(=O)(=O)c3cc(Cl)ccc3OCC)CC2)CC1 | . | . | . | . | . | . | /
Cc1ccccc1NC(=O)/C(C#N)=C\c1cccnc1 | . | . | . | . | . | . | /
CN(Cc1cccs1)c1ncnc2ccc(-c3ccc4cn(C)nc4c3)cc12 | / | / | / | / | / | / | 67
CCN(CC)S(=O)(=O)c1cccc(C(=O)N/N=C/c2ccccc2OCC(=O)O)c1 | . | . | . | . | . | . | /
COc1cc(C)ccc1OCCOc1c(Cl)cc(Cl)cc1Cl | . | ? | . | . | . | . | /
Cc1ccc2nc(-c3ccc(SCC(=O)N4CCc5ccccc54)nc3)[nH]c2c1 | . | ? | ? | . | . | . | /
Cc1[nH]c2ccccc2c1/C=C/c1cc[n+](C)cc1 | . | . | . | . | ? | . | ?
CCCCN(C(=O)c1ccc(N(C)S(=O)(=O)c2ccc(C)cc2)cc1)c1c(N)n(CCCC)c(=O)[nH]c1=O | . | . | . | / | . | . | /
Cc1cc(C(=O)C(=O)Nc2nncs2)c(C)n1-c1ccc(Cl)cc1 | . | ? | . | ? | . | / | /
CCC(NC(=O)c1ccccc1NC(=O)c1ccc(OC)cc1)C(=O)N1CCCC1 (centres undefined) | . | . | . | . | . | . | /
COc1cc([N+](=O)[O-])ccc1NC(=O)Nc1cnccn1 | . | 79µM | . | . | . | . | ?
Cc1cc(C)c2c(=N)c3ccccc3n(CCCCCCCCn3c4ccccc4c(=N)c4c(C)cc(C)nc43)c2n1 | . | ? | ? | / | 7.1µM | 50µM | 5.4
COc1cccc(NC(=O)/C(C#N)=C\c2cn(Cc3ccc(C)cc3)c3ccccc23)c1 | . | . | . | . | . | / | /
C[C@](N)(Cc1ccc(O)c(O)c1)C(=O)O | 2.7µM! | ? | 25µM | 1.1µM | . | / | ?
SMILES | POLK inh | POLH inh | POLI inh | Pol beta inh | FEN1 inh-1 | WRN helicase inh | FEN1 inh-2
CCN(C(=O)COC(=O)c1ccc([N+](=O)[O-])o1)C1CCCCC1 | ? | 89µM | ? | / | . | . | 17
C1=Cc2ccccc2/C1=C\c1ccc(/C=C2\C=Cc3ccccc32)cc1 | . | / | . | / | . | / | /
CCOC(=O)c1ccccc1NC(=O)c1ccccc1SC | . | . | . | . | . | . | /
O=C(COC(=O)c1ccc([N+](=O)[O-])s1)c1ccc[nH]1 | . | 20µM | 89µM | / | . | .[11.6 µM] | 3.4
CC(C)C(C)N(Cc1ccc(C(=O)O)cc1)C(=O)c1ccc2ccccc2n1 (centres undefined) | . | . | ? | / | . | .[11.6 µM] | /
COc1ccc(C(=O)Nc2ccc3oc(-c4cccnc4)nc3c2)cc1 | . | . | . | . | . | / | /
O=C(c1ccc(C(=O)N2CCCc3ccccc32)nc1)N1CCCc2ccccc21 | . | . | ? | . | . | . | /
c1ccc(CNc2c3ccccc3nc3ccccc23)cc1 | . | ? | ? | ? | ? | ? | 11
CC1CCCCC1NC(=O)COC(=O)c1ccc([N+](=O)[O-])o1 (centres undefined) | . | 89µM | 32µM | / | . | .[11.6 µM] | 9.5
O=C1CSC(=S)N1c1ccc(F)c(Cl)c1 | . | . | ? | . | . | . | /
COc1ccccc1NC(=O)COC(=O)c1ccc([N+](=O)[O-])s1 | . | ? | 79µM | 7.1µM | . | .[11.6 µM] | 7.6
CCOC(=O)c1c(O)c(O)c(C(=O)OCC)n1-c1ccccc1 | . | . | . | . | 18µM | . | 9.5
Oc1ccc(NCc2ccccc2OCc2ccccc2F)cc1 | . | 50µM! | 10µM | . | ? | ? | ?
O=C(Nc1ncccc1O)c1c(O)c2ccccc2[nH]c1=O | . | ? | . | ? | ? | .[11.6 µM] | ?
CCOC(=O)C1CCNC(=O)C1=O (centres undefined) | . | ? | . | / | 20µM | . | 21
Nc1ccc2nc(-c3ccccc3)[nH]c2c1 | . | . | . | . | . | . | /
CCN(CC)c1ccc2nc3c4ccccc4c(=O)cc-3oc2c1 | . | . | . | ? | ? | ? | /
COCc1cc(=O)[nH]c(SCC(=O)N2CCOCC2)n1 | . | . | . | . | . | . | /
CCC/C(=C1/c2ccccc2C(=O)N1c1ccccc1)c1ccc(O[C@@H]2CCCCO2)cc1 | . | . | . | / | . | . | /
Nc1ccc2nc(-c3ccc(N)c(Cl)c3)[nH]c2c1 | ? | ? | ? | ? | 50µM | ? | 21
CCCCN1CC2([N+](=O)[O-])C=CC(=O)C([N+](=O)[O-])(C1)C2CC(=O)c1ccccc1 (centres undefined) | . | . | . | . | . | . | /
Cc1ccc(NC(=O)COC(=O)c2ccc([N+](=O)[O-])o2)cc1S(=O)(=O)N1CCCCC1 | . | . | . | ? | ? | . | 27
O=C(Nc1ccccc1-c1cn2c(CN3CCNCC3)csc2n1)c1cnc2ccccc2n1 | . | / | . | / | 28µM | / | 24
COc1ccc(/C=N\NC(=O)c2cc(O)c(O)c(O)c2)cc1COc1ccc(C(=O)OCC(C)C)cc1 | . | ? | . | 1.4µM | ? | .[11.6 µM] | 34
NN1C(=O)c2cccc3c(C(=O)O)ccc(c23)C1=O | . | ? | . | . | . | . | /
SMILES | POLK inh | POLH inh | POLI inh | Pol beta inh | FEN1 inh-1 | WRN helicase inh | FEN1 inh-2
O=C(COC(=O)c1ccc([N+](=O)[O-])o1)Nc1cccc(S(=O)(=O)N2CCCCC2)c1 | . | . | . | . | ? | .[11.6 µM] | 30
CCOc1ccc(Nc2c3ccccc3nc3ccccc23)cc1 | . | . | . | 20µM | 45µM | ? | 43
Nc1c(C(=O)O)ccc2c1C(=O)c1ccccc1C2=O | . | . | ? | ? | 50µM | ? | 34
COc1ccc(/C=C2\C(=O)ON=C2c2cccc([N+](=O)[O-])c2)cc1 | / | / | / | . | / | / | /
CN(C)/C=C1\C(=O)ON=C1c1ccccc1 | . | . | . | . | . | . | /
CC1=NC(Nc2nc(C)c3ccccc3n2)=NC(C)(C)C1 | . | . | . | . | 40µM | . | 48
